A selection: hits, their analogues and other compounds. The true share with any hit is near 3.6%.
Myeloid diff MLP: compounds promoting myeloid differentiation | ER-HoxA9 myeloid progenitors, lysozyme-GFP differentiation, flow cytometry | calls only at 10 µM | 360,000 compounds, 1% hits;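 active = normalized GFP-positive differentiation at or above the plate's own cutoff, the solvent-only control mean plus 3 SD; inconclusive = no clear call, values can overlap the other calls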;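 note: cells exposed to compound for four days before flow analysis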
NadD inh: inhibitors of Staphylococcus aureus NadD. 360,000 compounds, 0.78% hits. AID 602399. inhibition, % at 20 µM. purified NadD enzyme, colorimetric absorbance read-out; in the data active = inhibition above about 26%
FAS-TE inh: FAS thioesterase (human) inhibition; AID 602261; 360,000 compounds, 0.67% hits; inhibition, % at 15 µM; recombinant FAS-TE, OMFH fluorogenic substrate, fluorescence endpoint; P49327;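 active = compounds whose normalised, plate-corrected inhibition of enzyme fluorescence in the single-dose primary screen is 50% or more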;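 note: 0% = DMSO with enzyme and 100% = substrate without enzyme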
CRFBP-R2 block: CRF-BP/CRF-R2 complex antagonism; HEK293 CRF-R2/CRF-BP, CRF-induced calcium fluorescence; inhibition, % at 11.8 µM; 350,000 compounds, 0.59% hits; AID 588475;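 active = inhibition of the ligand-induced calcium signal above about 50% at the single tested concentration, limit read from the data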
CendR NRP1 mod: alters CendR peptide binding to human NRP-1; O14786; FAM-RPARPAR peptide binding to NRP-1, fluorescence polarization; inhibition, % at 25 µM; 360,000 compounds, 0.85% hits;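 active = inhibition or corrected inhibition above about 18%, plus a signal ratio from 0.5 to 1.5, limit read from the data, passing the limit was not always enough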
* hit, by the source's call; i = inactive; ? = inconclusive; / = not tested or not shown; + = active, no number.

SMILES	Myeloid diff MLP	NadD inh	FAS-TE inh	CRFBP-R2 block	CendR NRP1 mod
OCCCNC(=S)NC1CCCC1	i	-4.6	-4.8	-4.8	3.9
CC1=Nc2ccccc2N=C(NC(=O)CSC(=S)N2CCCCC2)C1c1ccccc1 (stereo not drawn)	i	-2.5	24.5	21.6	36.7*
O=c1[nH]c(=S)c2[nH]c(=S)n(-c3ccccc3)c2[nH]1	i	5.3	-8.5	1.7	-18.6
COC(=O)c1ccccc1NC(=O)C1CCCO1 (stereo not drawn)	+	-4.2	-22.4	7.7	0.1
CCN(CC)C(=O)COc1ccc(C=O)cc1OC	i	-0.4	-8.8	-12.5	-6.1
COc1cc2c3nnc(-c4ccc(F)cc4)c-3cn(Cc3cccc(C)c3)c2cc1OC	+	25.1	-46.0	-16.9	143.8
CCC(C)[C@H](NC(=O)NC1CCCc2ccccc21)C(=O)OC (stereo partly drawn)	i	-2.2	5.6	19.9	-7.2
CCCCCC(=O)N1C[C@H](O)[C@@H](n2cc(-c3ccc(F)cc3)nn2)C[C@@H]1c1ccc(OC)cc1	i	10.6	9.5	-1.6	3.7
O=C(c1cc(COc2cccc(C(F)(F)F)c2)on1)N1CCC(c2ccccc2)CC1	i	5.2	31.0	-0.1	7.8
C[C@H]1CN([C@@H](C)CO)C(=O)c2cccc(NC(=O)Nc3ccc(F)cc3)c2O[C@@H]1CN(C)Cc1ccc(C(=O)O)cc1	i	-1.8	-10.7	10.1	5.9
CC(=O)Nc1nonc1NC(=O)CSc1nc2ccccc2o1	+	3.5	-4.1	-13.9	1.8
COc1cccc(-c2cc3nc(NCc4ccccc4F)n(C)c(=O)c3s2)c1	i	4.1	15.3	/	-10.4
C#CCOCCOCCOCCNc1nc(N2CCOCC2)nc(N2CCN(C(=O)CCCCCCCCCCNC(=O)[C@@H]([C@H](C)CC)n3cc(CCCCCN)nn3)CC2)n1	+	2.9	-8.4	-1.4	6.0
O=C(O)c1cccc(-c2ccc(/C=C3/SC(=Nc4ccccc4)N(Cc4cccnc4)C3=O)o2)c1	i	31.5*	39.0	0.6	-67.1
COc1ccc(Cl)cc1NC(=O)COC(=O)c1cc(NS(=O)(=O)c2cccs2)ccc1O	i	32.9*	31.5	-29.4	-7.3
CCOc1ccc2c(c1)OC1(CCC(C)C1)CC2=O (stereo not drawn)	i	-3.0	6.6	-4.9	27.7*
COC(=O)CSc1nc(N)c2c3c(sc2n1)CCCC3	i	3.8	-1.3	-1.9	-6.4
COc1ccc(C(=O)Nc2ccnn2C2CCN(C(=O)CCC(F)(F)F)CC2)cc1	i	2.3	-8.9	-3.6	0.3
CCC(=O)c1cn(CC(=O)Nc2ccccc2)c2ccccc12	i	-3.8	1.6	3.5	34.1*
COc1ccc2c(C)c(CC(=O)N3CCN(C(=O)C4COc5ccccc5O4)CC3)c(=O)oc2c1 (stereo not drawn)	?	0.9	5.3	10.1	2.6
CC(C)CC1NC(=O)c2cccnc2-n2c1nc1ccccc1c2=O (stereo not drawn)	i	5.3	-4.5	4.2	-11.6
CCN1CCN(CC(=O)Nc2cc(C(F)(F)F)ccc2OCCOC)CC1	i	-2.1	-3.2	19.2	0.5
NC(COCc1ccccc1)c1csc(NC(=O)Nc2cccc(C(F)(F)F)c2)n1 (stereo not drawn)	i	0.3	-25.2	/	-5.6
CCC(=O)N1CCN(c2ccccc2NC(=O)c2ccc(-c3cccc([N+](=O)[O-])c3)o2)CC1	i	17.8	51.3*	-18.1	-2.0
COC(=O)c1sccc1NS(=O)(=O)c1ccccc1	i	-3.7	-0.9	118.1*	13.3
SMILES	Myeloid diff MLP	NadD inh	FAS-TE inh	CRFBP-R2 block	CendR NRP1 mod
Cc1ccc(C(=O)N2[C@@H]3CN(C)C(=O)[C@@]2(C)[C@H]2C(=O)N(Cc4ccccc4)C(=O)[C@@H]32)cc1	i	2.7	-5.1	-2.9	9.6
CC(C)C[C@H]1CN([C@@H](Cc2ccc(O)cc2)CN2CCC[C@@H]2CN2C(=O)C(=O)NC[C@@H]2Cc2ccccc2)C(=O)C(=O)N1CC1CCCCCC1	i	29.1	22.4	8.1	-6.8
COc1ccc(-c2cccc(C3CC=CC4C3C(=O)N(Cc3ccccc3)C4c3ccc(C(F)(F)F)cc3)c2)cc1 (stereo not drawn)	i	10.3	33.6	-1.2	2.8
O=C(NC1CC1)C1=C[C@@H](c2ccc3c(c2)OCO3)C[C@@H](OCCCCO)O1	i	-1.4	-9.5	6.0	27.7*
COc1ccc(NC(=O)C(c2ccc(C(F)(F)F)cc2)n2c(=O)c(-c3cc4ccccc4[nH]3)nc3ccccc32)cc1 (stereo not drawn)	i	/	/	/	3.2
O=C(Cc1ccc(-n2c(=O)[nH]c3ccsc3c2=O)cc1)N1CCN(c2ccc(Cl)cc2)CC1	+	17.5	-0.9	7.7	-8.8
CCn1ccc(C(=O)Nc2ccsc2C(=O)OC)n1	i	-3.8	-2.6	2.3	-1.6
O=C1Nc2ccccc2C(=O)N(c2ccc3c(c2)OCCO3)C1C(=O)NC1CC1 (stereo not drawn)	i	/	/	/	6.0
C=CCn1c(SCC(=O)N(CCO)CCO)nc2sc3c(c2c1=O)CCC3	i	0.8	-3.1	15.5	3.1
C=CCC1(CC=C)CCCN1C(=O)c1cc(COc2cncc(Cl)c2)on1	i	2.5	22.0	/	5.2
Cc1ccc(C)n1-c1ccc(-c2nnco2)cc1	i	21.4	-4.3	/	-6.5
Cn1c2ccccc2c2cnn(CC(=O)Nc3ccc(F)cc3F)c(=O)c21	+	-5.0	-3.8	-8.8	-27.0
Cc1cccc(C)c1N1CCN(C(=O)c2ccc3c(c2)OCO3)CC1	i	-8.1	10.6	61.1*	8.3
Cc1c(CCC(=O)O)c(=O)oc2cc(OCc3ccccc3F)ccc12	i	-3.6	25.7	6.0	2.8
O=C1NC(Cc2ccc(O)cc2)c2nc3ccc(Cl)cc3c(=O)n2-c2cc3ccccc3cc21 (stereo not drawn)	i	18.0	19.4	-19.1	-10.2
CCN1/C(=C/c2ccc3cc(C)ccc3[n+]2CC)Sc2ccc3sccc3c21	+	43.6*	-20.8	-33.5	-150.2
O=C(NCCN1CCOCC1)C(=O)NCC1CCCO1 (stereo not drawn)	i	-2.5	-6.7	-9.5	37.9*
Cc1nc2c(OCCOc3ccccc3)cccn2c1N(C)C(=O)CCC1CCCC1	i	7.2	9.3	/	22.0
COc1ccc(S(=O)(=O)N2CCCC(C(=O)N3CCOCC3)C2)cc1C (stereo not drawn)	i	-4.7	0.0	15.8	33.7*
COc1ccc(S(=O)(=O)N2CCN(Cc3ccco3)CC2)cc1	i	-3.6	-5.6	-5.4	-2.8
CC(=O)c1ccc(S(=O)(=O)NCCC(=O)OCC(=O)N(Cc2ccccc2)C(C)(C)C)cc1	i	-10.3	13.8	2.8	-5.2
COc1ccc(Cn2c(-c3ccco3)nc3c(c(=O)c4ccccc4n3C)c2=O)cc1	i	22.1	13.9	72.0*	-39.1
Cc1cc2nc(-c3cccc(Br)c3)c(CC(C)(C)C)n2c(C)c1Br	i	8.6	10.6	/	5.9
CC#CCCCC(=O)Nc1ccccc1C(=O)O	i	-2.7	-10.7	63.2*	-7.8
O=C(Nc1ccc(N2CCOCC2)cc1)c1cc(-n2cnnc2)ccc1Cl	i	-0.2	-2.3	10.1	26.2*
